Test results from publication PMC7862700, “An all-to-all approach to the identification of sequence-specific readers for epigenetic DNA modifications on cytosine”.

What was measured:
Experiment in all cases: DAPPL (digital affinity profiling via proximity ligation, sequencing); 10 mM Tris-HCl pH 7.5, 50 mM NaCl, 1 mM DTT, 4% glycerol, room temperature, 30 min; GST-TFs on glutathione beads, 16-mer random dsDNA library, 0.1% formaldehyde crosslink after washing; high values mean tight binding
FLI1 = molecular target: T1, FLI1 (Homo sapiens, UniProt Q01543 1-452); conditions: protein: recombinant; tags: N-terminal GST; dsDNA, one strand shown
T1 sequence: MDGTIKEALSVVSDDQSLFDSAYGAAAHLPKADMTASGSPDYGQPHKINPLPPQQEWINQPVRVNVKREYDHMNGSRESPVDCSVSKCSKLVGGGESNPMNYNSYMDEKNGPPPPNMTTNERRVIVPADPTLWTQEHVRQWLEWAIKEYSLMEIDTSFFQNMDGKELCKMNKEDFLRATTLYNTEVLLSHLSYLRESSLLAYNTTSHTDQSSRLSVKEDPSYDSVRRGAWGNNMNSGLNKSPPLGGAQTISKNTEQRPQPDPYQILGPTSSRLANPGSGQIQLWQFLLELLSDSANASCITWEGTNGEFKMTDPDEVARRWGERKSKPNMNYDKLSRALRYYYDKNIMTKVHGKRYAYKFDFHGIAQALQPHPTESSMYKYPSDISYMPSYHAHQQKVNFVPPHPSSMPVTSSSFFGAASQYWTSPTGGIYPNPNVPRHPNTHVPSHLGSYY
Procedure, shortened: (§1)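 Human transcription factors carrying a GST fusion were produced in yeast, bound to glutathione beads, tagged with DNA barcodes and pooled together with a tag-only sample. Each pool was held with 200 nmole of a random double-stranded 16-mer DNA library in Tris/NaCl/DTT/glycerol buffer for 30 min at room temperature, then washed, crosslinked in 0.1% formaldehyde, proximity-ligated with BsaI/T4 ligase (1 h, 37 °C), PCR-amplified and sequenced on an Illumina NextSeq500. Binding signal is the read frequency of each hexamer for a given factor divided by its frequency in the tag-only sample.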

ELK1 = molecular target: T2, ELK1 (Homo sapiens, UniProt P19419 1-428); conditions: protein: recombinant; tags: N-terminal GST; dsDNA, one strand shown
T2 sequence: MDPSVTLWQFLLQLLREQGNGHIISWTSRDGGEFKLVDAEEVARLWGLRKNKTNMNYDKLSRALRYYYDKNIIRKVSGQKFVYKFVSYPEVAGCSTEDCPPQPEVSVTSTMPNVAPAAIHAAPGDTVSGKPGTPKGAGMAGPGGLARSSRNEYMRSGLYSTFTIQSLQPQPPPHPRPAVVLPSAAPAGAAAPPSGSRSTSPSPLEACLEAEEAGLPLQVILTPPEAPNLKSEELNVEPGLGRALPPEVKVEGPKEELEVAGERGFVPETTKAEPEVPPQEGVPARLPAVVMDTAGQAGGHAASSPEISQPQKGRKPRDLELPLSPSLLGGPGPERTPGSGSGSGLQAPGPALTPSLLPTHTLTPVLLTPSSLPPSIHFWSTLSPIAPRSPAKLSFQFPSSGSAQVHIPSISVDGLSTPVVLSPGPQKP
Procedure, shortened: as §1

GABPA = molecular target: T3, GABPA (Homo sapiens, UniProt Q06546 1-454); conditions: protein: recombinant; tags: N-terminal GST; dsDNA, one strand shown
T3 sequence: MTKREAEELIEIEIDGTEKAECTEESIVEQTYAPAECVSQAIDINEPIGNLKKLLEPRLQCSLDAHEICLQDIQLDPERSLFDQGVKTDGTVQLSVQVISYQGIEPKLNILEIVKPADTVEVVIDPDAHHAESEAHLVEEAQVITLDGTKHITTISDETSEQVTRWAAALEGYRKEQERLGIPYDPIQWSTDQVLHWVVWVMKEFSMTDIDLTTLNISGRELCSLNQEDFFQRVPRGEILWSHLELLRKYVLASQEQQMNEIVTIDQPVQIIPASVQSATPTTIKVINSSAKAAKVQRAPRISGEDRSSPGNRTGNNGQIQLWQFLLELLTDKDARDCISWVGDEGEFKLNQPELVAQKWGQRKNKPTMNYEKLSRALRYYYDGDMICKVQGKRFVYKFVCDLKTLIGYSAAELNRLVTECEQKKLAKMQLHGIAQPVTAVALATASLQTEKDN
Procedure, shortened: as §1

ERG = molecular target: T4, ERG (Homo sapiens, UniProt P11308 1-479); conditions: protein: recombinant; tags: N-terminal GST; dsDNA, one strand shown
T4 sequence: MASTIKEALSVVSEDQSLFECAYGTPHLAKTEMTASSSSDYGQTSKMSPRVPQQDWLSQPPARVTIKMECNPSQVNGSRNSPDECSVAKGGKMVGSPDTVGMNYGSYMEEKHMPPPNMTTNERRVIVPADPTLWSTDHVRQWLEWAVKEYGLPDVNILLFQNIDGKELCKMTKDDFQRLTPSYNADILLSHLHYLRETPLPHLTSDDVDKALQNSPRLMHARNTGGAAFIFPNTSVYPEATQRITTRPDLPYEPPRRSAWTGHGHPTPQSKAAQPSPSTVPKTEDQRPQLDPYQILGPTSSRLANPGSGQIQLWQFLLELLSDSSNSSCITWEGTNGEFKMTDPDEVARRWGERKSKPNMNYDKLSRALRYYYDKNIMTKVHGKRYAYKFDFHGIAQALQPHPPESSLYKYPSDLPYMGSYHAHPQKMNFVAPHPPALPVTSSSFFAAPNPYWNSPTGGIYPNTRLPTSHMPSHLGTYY
Procedure, shortened: as §1

ELF1 = ELF1 (Homo sapiens, UniProt P32519 1-619); conditions: protein: recombinant; tags: N-terminal GST; dsDNA, one strand shown
Procedure, shortened: as §1

EHF = molecular target: T5, EHF (Homo sapiens, UniProt Q9NZC4 1-300); conditions: protein: recombinant; tags: N-terminal GST; dsDNA, one strand shown
T5 sequence: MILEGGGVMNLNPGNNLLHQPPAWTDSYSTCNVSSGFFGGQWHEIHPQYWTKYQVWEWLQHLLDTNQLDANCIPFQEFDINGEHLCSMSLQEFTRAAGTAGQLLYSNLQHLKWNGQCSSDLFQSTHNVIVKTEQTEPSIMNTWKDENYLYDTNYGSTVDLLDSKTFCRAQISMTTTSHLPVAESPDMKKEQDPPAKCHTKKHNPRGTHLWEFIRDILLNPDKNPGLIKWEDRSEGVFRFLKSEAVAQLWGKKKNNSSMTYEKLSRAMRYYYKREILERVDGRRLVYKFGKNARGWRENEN
Procedure, shortened: as §1

SPI1 = SPI1 (Homo sapiens, UniProt P17947 1-270); conditions: protein: recombinant; tags: N-terminal GST; dsDNA, one strand shown
Procedure, shortened: as §1

SPIB = SPIB (Homo sapiens, UniProt Q01892 1-262); conditions: protein: recombinant; tags: N-terminal GST; dsDNA, one strand shown
Procedure, shortened: as §1

ELK3 = molecular target: T6, ELK3 (Homo sapiens, UniProt P41970 1-407); conditions: protein: recombinant; tags: N-terminal GST; dsDNA, one strand shown
T6 sequence: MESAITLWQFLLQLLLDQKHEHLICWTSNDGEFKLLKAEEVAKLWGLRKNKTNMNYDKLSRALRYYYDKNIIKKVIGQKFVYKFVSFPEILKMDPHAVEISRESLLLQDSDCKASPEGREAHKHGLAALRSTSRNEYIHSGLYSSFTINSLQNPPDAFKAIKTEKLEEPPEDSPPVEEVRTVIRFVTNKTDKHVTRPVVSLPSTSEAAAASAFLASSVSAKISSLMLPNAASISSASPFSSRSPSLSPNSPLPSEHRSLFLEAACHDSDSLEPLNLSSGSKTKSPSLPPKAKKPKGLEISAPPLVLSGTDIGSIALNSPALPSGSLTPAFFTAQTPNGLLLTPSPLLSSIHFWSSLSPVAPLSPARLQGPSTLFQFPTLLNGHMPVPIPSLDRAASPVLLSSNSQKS
Procedure, shortened: as §1

FEV = molecular target: T7, FEV (Homo sapiens, UniProt Q99581 1-238); conditions: protein: recombinant; tags: N-terminal GST; dsDNA, one strand shown
T7 sequence: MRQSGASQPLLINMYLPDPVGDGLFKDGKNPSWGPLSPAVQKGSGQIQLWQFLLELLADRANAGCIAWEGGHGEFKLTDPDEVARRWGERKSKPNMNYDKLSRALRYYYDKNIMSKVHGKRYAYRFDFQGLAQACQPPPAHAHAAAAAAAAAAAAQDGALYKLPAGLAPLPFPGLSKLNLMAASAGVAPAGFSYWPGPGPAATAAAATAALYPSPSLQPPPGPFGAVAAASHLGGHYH
Procedure, shortened: as §1

ETV5 = ETV5 (Homo sapiens, UniProt P41161 1-510); conditions: protein: recombinant; tags: N-terminal GST; dsDNA, one strand shown
Procedure, shortened: as §1

HSF1 = HSF1 (Homo sapiens, UniProt Q00613 1-529); conditions: protein: recombinant; tags: N-terminal GST; chain copies: 3; dsDNA, one strand shown
Procedure, shortened: as §1

SPIC = molecular target: T8, SPIC (Homo sapiens, UniProt Q8N5J4 1-248); conditions: protein: recombinant; tags: N-terminal GST; dsDNA, one strand shown
T8 sequence: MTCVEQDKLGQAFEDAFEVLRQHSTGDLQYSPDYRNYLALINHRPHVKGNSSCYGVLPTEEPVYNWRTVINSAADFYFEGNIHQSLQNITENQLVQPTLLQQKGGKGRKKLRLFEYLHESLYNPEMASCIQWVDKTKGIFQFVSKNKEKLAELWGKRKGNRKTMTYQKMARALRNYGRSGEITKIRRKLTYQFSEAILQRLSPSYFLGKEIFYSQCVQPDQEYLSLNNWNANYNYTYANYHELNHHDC
Procedure, shortened: as §1

ELF4 = ELF4 (Homo sapiens, UniProt Q99607 1-663); conditions: protein: recombinant; tags: N-terminal GST; dsDNA, one strand shown
Procedure, shortened: as §1

ELK4 = molecular target: T9, ELK4 (Homo sapiens, UniProt P28324-2 1-405); conditions: protein: recombinant; tags: N-terminal GST; dsDNA, one strand shown
T9 sequence: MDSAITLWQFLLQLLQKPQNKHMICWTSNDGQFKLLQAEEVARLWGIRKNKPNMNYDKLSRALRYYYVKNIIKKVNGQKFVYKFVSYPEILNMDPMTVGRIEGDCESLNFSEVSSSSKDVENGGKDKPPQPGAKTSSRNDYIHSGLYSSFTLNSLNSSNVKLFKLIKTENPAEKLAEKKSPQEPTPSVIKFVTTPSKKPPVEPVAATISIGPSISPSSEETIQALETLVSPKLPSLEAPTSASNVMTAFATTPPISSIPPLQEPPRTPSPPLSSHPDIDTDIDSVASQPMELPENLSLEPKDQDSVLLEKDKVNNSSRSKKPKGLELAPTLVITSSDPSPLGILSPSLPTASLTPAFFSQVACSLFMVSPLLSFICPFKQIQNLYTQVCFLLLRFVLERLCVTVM
Procedure, shortened: as §1

ETV2 = molecular target: T10, ETV2 (Homo sapiens, UniProt O00321 1-342); conditions: protein: recombinant; tags: N-terminal GST; dsDNA, one strand shown
T10 sequence: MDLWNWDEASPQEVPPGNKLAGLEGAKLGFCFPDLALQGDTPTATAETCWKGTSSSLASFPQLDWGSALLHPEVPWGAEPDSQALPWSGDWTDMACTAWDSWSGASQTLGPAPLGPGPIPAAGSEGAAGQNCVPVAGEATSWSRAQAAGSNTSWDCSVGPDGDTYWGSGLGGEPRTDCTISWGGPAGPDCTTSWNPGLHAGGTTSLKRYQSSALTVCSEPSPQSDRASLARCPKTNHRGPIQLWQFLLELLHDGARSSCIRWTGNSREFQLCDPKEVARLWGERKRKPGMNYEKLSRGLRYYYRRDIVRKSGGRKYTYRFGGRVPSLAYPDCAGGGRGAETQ
Procedure, shortened: as §1

ELF3 = molecular target: T11, ELF3 (Homo sapiens, UniProt P78545 1-371); conditions: protein: recombinant; tags: N-terminal GST; dsDNA, one strand shown
T11 sequence: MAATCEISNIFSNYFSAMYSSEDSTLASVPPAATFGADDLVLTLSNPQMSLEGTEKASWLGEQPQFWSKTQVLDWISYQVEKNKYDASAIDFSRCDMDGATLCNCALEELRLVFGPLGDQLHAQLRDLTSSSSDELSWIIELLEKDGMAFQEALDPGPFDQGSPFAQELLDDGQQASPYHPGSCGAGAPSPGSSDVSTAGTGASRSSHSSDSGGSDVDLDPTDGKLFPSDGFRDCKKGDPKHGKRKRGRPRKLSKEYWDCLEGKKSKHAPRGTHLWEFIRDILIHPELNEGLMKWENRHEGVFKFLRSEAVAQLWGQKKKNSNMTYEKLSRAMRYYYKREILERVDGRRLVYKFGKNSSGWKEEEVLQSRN
Procedure, shortened: as §1

CRX = CRX (Homo sapiens, UniProt O43186 1-299); conditions: protein: recombinant; tags: N-terminal GST; dsDNA, one strand shown
Procedure, shortened: as §1

ETV1 = ETV1 (Homo sapiens, UniProt P50549 1-477); conditions: protein: recombinant; tags: N-terminal GST; dsDNA, one strand shown
Procedure, shortened: as §1

ELF1, sequence (P32519 whole entry): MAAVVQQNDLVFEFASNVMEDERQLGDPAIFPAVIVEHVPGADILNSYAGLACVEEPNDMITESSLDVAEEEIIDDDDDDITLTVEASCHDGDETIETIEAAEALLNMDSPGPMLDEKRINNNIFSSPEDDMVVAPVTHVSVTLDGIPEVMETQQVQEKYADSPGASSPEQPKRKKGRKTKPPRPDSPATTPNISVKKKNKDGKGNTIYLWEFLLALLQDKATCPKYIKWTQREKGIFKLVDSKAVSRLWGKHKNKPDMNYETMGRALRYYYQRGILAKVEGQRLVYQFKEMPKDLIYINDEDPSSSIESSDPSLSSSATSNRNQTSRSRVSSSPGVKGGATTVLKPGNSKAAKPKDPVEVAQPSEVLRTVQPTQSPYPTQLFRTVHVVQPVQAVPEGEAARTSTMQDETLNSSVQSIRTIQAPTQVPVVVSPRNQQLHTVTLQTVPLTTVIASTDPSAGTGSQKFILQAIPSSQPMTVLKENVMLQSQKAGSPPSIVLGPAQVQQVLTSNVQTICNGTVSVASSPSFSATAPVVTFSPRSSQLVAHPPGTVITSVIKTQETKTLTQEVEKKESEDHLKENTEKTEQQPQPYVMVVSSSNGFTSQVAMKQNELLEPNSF
SPIB, sequence (Q01892 whole entry): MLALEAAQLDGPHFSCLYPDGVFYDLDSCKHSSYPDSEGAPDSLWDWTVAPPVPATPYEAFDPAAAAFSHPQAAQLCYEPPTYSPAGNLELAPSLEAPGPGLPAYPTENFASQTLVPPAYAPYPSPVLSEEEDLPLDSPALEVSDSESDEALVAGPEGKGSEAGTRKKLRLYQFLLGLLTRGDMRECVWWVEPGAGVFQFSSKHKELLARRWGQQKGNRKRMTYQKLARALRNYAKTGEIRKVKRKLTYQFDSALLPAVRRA
ETV1, sequence (P50549 whole entry): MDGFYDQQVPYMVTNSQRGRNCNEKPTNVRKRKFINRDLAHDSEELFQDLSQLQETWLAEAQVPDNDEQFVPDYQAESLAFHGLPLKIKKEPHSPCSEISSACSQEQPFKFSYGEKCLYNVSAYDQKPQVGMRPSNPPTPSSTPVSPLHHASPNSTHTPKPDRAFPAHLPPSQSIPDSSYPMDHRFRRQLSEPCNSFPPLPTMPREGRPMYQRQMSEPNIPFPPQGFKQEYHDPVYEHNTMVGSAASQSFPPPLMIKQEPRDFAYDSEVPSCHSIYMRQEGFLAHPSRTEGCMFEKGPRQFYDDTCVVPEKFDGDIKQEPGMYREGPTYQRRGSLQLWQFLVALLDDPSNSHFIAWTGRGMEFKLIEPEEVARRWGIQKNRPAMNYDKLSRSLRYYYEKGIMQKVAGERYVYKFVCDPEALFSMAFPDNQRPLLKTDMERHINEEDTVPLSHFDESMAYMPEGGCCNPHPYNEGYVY
CRX, sequence (O43186 whole entry): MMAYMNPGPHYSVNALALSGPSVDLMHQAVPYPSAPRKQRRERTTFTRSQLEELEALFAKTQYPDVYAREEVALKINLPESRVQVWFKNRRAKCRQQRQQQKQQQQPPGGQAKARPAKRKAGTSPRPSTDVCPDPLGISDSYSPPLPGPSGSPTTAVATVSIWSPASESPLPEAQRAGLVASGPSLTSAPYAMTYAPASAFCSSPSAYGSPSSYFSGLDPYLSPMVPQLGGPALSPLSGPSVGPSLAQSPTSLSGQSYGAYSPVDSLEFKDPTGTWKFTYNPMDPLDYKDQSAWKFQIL
ELF4, sequence (Q99607 whole entry): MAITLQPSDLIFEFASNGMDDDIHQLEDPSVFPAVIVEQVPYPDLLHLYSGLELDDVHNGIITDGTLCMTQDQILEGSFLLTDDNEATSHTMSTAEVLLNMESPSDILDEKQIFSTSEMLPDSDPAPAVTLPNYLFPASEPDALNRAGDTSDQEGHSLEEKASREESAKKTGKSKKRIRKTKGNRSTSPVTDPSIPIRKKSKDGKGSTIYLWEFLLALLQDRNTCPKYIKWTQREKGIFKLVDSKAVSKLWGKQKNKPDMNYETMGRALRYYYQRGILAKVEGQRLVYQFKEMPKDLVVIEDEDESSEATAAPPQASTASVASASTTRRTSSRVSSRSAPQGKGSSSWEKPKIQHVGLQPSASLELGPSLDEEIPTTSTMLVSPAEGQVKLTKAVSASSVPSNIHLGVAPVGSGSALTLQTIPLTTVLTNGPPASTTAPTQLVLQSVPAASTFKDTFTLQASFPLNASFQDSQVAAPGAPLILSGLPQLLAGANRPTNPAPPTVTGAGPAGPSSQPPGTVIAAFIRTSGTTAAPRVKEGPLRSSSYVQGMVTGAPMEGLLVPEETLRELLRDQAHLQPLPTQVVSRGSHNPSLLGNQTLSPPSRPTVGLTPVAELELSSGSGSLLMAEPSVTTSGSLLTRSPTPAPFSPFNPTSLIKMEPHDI
ETV5, sequence (P41161 whole entry): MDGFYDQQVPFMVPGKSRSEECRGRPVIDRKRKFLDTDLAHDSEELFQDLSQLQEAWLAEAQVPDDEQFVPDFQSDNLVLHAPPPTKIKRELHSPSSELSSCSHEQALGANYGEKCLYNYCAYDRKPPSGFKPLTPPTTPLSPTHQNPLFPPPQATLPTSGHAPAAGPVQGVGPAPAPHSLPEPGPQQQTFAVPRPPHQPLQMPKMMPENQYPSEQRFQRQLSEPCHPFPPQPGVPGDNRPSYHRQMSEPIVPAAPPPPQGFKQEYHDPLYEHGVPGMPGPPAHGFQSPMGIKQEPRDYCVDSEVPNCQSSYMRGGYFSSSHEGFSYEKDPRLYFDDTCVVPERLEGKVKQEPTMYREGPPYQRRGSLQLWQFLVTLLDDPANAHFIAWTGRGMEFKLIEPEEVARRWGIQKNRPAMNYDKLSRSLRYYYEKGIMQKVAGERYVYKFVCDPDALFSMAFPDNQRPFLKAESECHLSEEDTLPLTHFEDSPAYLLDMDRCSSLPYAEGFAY
HSF1, sequence (Q00613 whole entry): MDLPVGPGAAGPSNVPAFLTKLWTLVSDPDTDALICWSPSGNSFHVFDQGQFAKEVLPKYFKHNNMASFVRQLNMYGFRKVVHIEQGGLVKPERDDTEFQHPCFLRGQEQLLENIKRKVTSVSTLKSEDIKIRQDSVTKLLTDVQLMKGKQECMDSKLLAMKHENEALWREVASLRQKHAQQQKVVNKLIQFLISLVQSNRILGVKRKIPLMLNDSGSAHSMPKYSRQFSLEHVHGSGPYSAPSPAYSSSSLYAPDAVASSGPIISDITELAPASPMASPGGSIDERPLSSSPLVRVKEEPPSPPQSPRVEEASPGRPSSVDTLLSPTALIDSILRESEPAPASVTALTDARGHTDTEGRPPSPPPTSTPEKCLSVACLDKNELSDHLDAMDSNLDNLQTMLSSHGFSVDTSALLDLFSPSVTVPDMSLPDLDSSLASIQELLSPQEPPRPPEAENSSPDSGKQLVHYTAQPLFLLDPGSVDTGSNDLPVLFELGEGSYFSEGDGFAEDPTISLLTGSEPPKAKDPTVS

TTGCGA
binding signal (FLI1): 1.19 fold enrichment (6-mer frequency, TF over GST control)
binding signal (ELK1): 1.08 fold enrichment (6-mer frequency, TF over GST control)
binding signal (GABPA): 1.1 fold enrichment (6-mer frequency, TF over GST control)
binding signal (ERG): 1.17 fold enrichment (6-mer frequency, TF over GST control)
binding signal (ELF1): 1.16 fold enrichment (6-mer frequency, TF over GST control)
binding signal (EHF): 1.13 fold enrichment (6-mer frequency, TF over GST control)
binding signal (SPI1): 1.17 fold enrichment (6-mer frequency, TF over GST control)
binding signal (SPIB): 1.23 fold enrichment (6-mer frequency, TF over GST control)
binding signal (ELK3): 1.21 fold enrichment (6-mer frequency, TF over GST control)
binding signal (FEV): 1.08 fold enrichment (6-mer frequency, TF over GST control)
binding signal (ETV5): 1.15 fold enrichment (6-mer frequency, TF over GST control)
binding signal (HSF1): 1.24 fold enrichment (6-mer frequency, TF over GST control)
binding signal (SPIC): 1.35 fold enrichment (6-mer frequency, TF over GST control)
binding signal (ELF4): 1.14 fold enrichment (6-mer frequency, TF over GST control)
binding signal (ELK4): 1.11 fold enrichment (6-mer frequency, TF over GST control)
binding signal (ETV2): 1.1 fold enrichment (6-mer frequency, TF over GST control)
binding signal (ELF3): 1.16 fold enrichment (6-mer frequency, TF over GST control)
binding signal (CRX): 1.15 fold enrichment (6-mer frequency, TF over GST control)
binding signal (ETV1): 1.15 fold enrichment (6-mer frequency, TF over GST control)
